Experimental findings from PubChem BioAssay AID1259343 (VanderVen Lab, College of Veterinary Medicine, Cornell …, 2017) are described below.

The structures appear in SMILES notation. Hit rate of the full screen: of about 6,200 compounds, about 2,900 (47%) were called active. No stated cut-off is given here; in the data, active means inhibition above about 50%; inactive means the rest. So high a share suggests a set chosen from earlier hits. Some of the results follow.

This assay is described as follows: Mycobacterium tuberculosis growth inhibition, primary screen (AID 1259343). Conditions: inhibition: at 10 µM, hits give high values; outcome: 10 uM.
Turning to `CCOC(=O)C(C)Sc1ncnc2c1nnn2Cc1ccc(F)cc1` (stereo unspecified), the inhibition is 64.3% (active).
Consider `NC(=O)COc1ccc(C(=O)N2CCc3sccc3C2)cc1`, for which the inhibition was 67% (active).
Under `O=C(/C=C/c1cc(C(F)(F)F)ccc1Cl)NCc1ccon1` stands -0.62% (inactive); under `O=C(O)C1Nc2ccc3ccccc3c2C2C=CCC12` (stereo unspecified), 16.2% (inactive).
Under `COC(=O)c1ccc(-c2noc(CN3CCCN(C(=O)c4ccco4)CC3)n2)cc1` stands 84.3% (active).
For `Nc1cccc2c(Oc3ccc([N+](=O)[O-])cc3)cccc12` the value was 68.4% (active); for `CN(NC(=O)CC(=O)NN(C)C(=S)c1ccccc1)C(=S)c1ccccc1`, 102% (active).
Take `CCOc1ccc(OCCCOc2ccc(CC)cc2)cc1`: the inhibition was -34% (inactive).
For `CC(C)OC(=O)c1cn(-c2ccc(F)cc2)c(=O)c2ccccc12` the value was 80.8% (active); for `Cn1c(=NN=C2CC3CC=CC23)sc2ccccc21` (stereo unspecified), 102% (active).
For `O=C(O)C1Nc2c(Cl)cc(Cl)cc2C2C=CCC12` (stereo unspecified) the value was 101% (active); for `CC(C)N(C(=O)CCl)c1ccccc1`, 100% (active); for `O=C(NN=Cc1ccc(F)cc1)c1cc(C23CC4CC(CC(C4)C2)C3)[nH]n1`, 10.7% (inactive).
Under `CC(NC(=O)c1ccc(Br)o1)C12CC3CC(CC(C3)C1)C2` (stereo unspecified) stands 0.12% (inactive); under `Cc1cc(NC(=O)C(C)(C)CCl)n(-c2nc(C)c(C)c(=O)[nH]2)n1`, 101% (active); under `Cc1cnc(NC(=O)CCc2nc(C(C)(C)C)no2)s1`, -2.31% (inactive).
Consider `CC1=CCCC(C)(C)C1C=CC(C)=NNc1nc2ccccc2[nH]1` (stereo unspecified), for which the inhibition was 36.3% (inactive).
For `CCCSc1nnc(-c2c(Cl)c(CC)nn2C)s1` the value was 52.5% (active); for `O=C(O)C1Nc2ccc(Br)cc2C2C=CCC12` (stereo unspecified), 84.2% (active); for `O=c1c(Cl)c(Cl)cnn1Cc1cc(-c2cccs2)on1`, 99.8% (active).
For `Cc1cccc2nc(-c3ccc(C(C)(C)C)cc3)c(NC(C)(C)C)n12` the value was 73.6% (active); for `CN(C)c1ccc(C=NNc2ccc(F)cc2F)cc1`, 14.3% (inactive).
For `CC(NC(=O)c1cccs1)c1ccc(Cl)s1` (stereo unspecified) the value was -37.7% (inactive); for `Clc1ccc(OCC2CCCNC2)c2ccccc12` (stereo unspecified), 77.8% (active).
For the compound `Nc1ccc2c(c1)C(=O)NCC2`, the inhibition is 61.7% (active).
For `Cc1nn(-c2ccccc2)c2[nH]cc(C(=O)NCc3ccccc3Cl)c(=O)c12` the value was 31.5% (inactive); for `O=C(CCNc1ccc(-c2ccccc2)cc1)N1CCn2cncc2C1`, 92.2% (active).
On to `CC(C)CSc1nnc(Nc2ccc(C(C)C)cc2)s1`, for which the inhibition is 92.2% (active).
Consider `Cc1ccc(-c2nc(CN3CCN(c4ccc(Cl)cn4)CC3)c(C)o2)o1`, for which the inhibition was 47.3% (inactive).
Turning to `COc1ccc(Cn2c(C3CCCCC3)nc3oc4ccccc4c(=O)c3c2=O)cc1`, the inhibition is -20.8% (inactive).
`CC(=NN=C1NC(=O)CS1)c1cc2ccccc2oc1=O`: the inhibition was 91.1% (active).
For `CCCCc1oc2ccccc2c1C1NC(=O)c2ccccc2N1` (stereo unspecified) the value was 10.5% (inactive); for `Fc1ccc(Cn2nnc3c(SCc4ccccc4)ncnc32)cc1`, 93.4% (active); for `N#Cc1ccc(COc2ccc(Br)cc2Br)cc1`, 1.7% (inactive).
For `O=C(CNc1ccc(Cl)cc1F)N1CCCc2ccccc21` the value was 50.7% (active); for `CC(Nc1ccc(C#N)cn1)c1ccccc1Br` (stereo unspecified), 53% (active); for `O=C(CCOc1ccccc1)NC12CC3CC(CC(C3)C1)C2`, 87.8% (active).
For `CCn1c(SCC(=O)c2cc(C)ccc2C)nnc1-c1ccco1` the value was 52.6% (active); for `Cc1cc(-c2nc3cccnc3s2)ccc1NS(=O)(=O)c1ccc(F)cc1F`, 74.7% (active); for `CCOC(=O)C(C#N)=Cc1cn(CCC#N)nc1-c1ccc(Br)cc1`, -13.1% (inactive).
On to `c1ccc2c(c1)CN1CCCC1=N2`, for which the inhibition is 101% (active).
Under `Cc1cc(NC(=O)C(C)(C)Oc2ccc(Cl)cc2)n(-c2nc(C)c(C)c(=O)[nH]2)n1` stands 100% (active).
On to `CCOC(=O)c1c(C)nn(-c2ccc(C(=O)NC3CCC(C)CC3)cc2)c1C` (stereo unspecified), for which the inhibition is 38.6% (inactive).
Under `Cc1sc(NC(=O)CC2(CC(=O)O)CCCCC2)c(C#N)c1C` stands -8.62% (inactive).
Under `O=C(O)c1cc(-c2ccc(Cl)c(Cl)c2)ns1` stands 90% (active).
For `CC1(C)CC(=O)CC(=NNC(=S)NC2CCCCC2)C1` the value was 34.4% (inactive); for `CC(C)Oc1ccc(-c2cc(C(=O)NN=Cc3cccs3)[nH]n2)cc1`, 68.8% (active).
For `COc1cccc(-c2ccc(NC(=O)C3CCCN(Cc4nccs4)C3)cc2)c1` (stereo unspecified), the inhibition was 48.2% (inactive).
Under `CCCNc1nc(SC)nc2c1cnn2CCNC(=O)c1c(F)cccc1Cl` stands 60.4% (active); under `Cc1nc(SC(C)C(=O)NC(N)=O)c2c(C)c(C)sc2n1` (stereo unspecified), -7.75% (inactive).
With `CN(c1ccccc1)c1nc2ccsc2c(=O)s1`, the inhibition is 58.2% (active).
For `CC(=O)c1cc(CN2CCC(C(=O)Nc3ccc(Oc4ccccc4)nc3)CC2)cs1` the value was 63.2% (active).
As for `Cc1cccc(-n2cc(CNCc3ccc(C)o3)c(-c3cccc(F)c3)n2)c1`, the inhibition is 46.5% (inactive).
Under `O=C(Nc1nccs1)C1CCN(c2ccc(C(F)(F)F)cn2)CC1` stands 18.4% (inactive); under `O=C(CNc1ccc2c(c1)OC(F)(F)O2)N1CCc2sccc2C1`, -40% (inactive).
Under `CC1CCC(N(C)C(=O)NCc2ncc(-c3ccccc3)o2)CC1` (stereo unspecified) stands 76.1% (active).
Regarding `FC(F)(F)c1cnc(NCc2ccc3c(c2)OCCO3)c(Cl)c1`, the inhibition was 25.7% (inactive).
For `O=[N+]([O-])c1nn(-c2ccc3c(c2)OCCO3)n(O)c1=NC1CCCCCC1` the value was 62.8% (active); for `Cc1ccc(-n2cc(-c3ccccc3)c3c(NCCCO)ncnc32)cc1`, 24.3% (inactive).
In the case of `N#Cc1cccc(COc2ccc(NC(=O)C3CCCO3)cc2F)c1` (stereo unspecified), the inhibition is 91.9% (active).
Under `COc1cc(NC(=O)c2ccc(C)s2)cc(OC)c1OC` stands 6.84% (inactive); under `COc1cccc(OC)c1OCCCOc1ccc(Cl)cc1Cl`, 89.4% (active).
Under `Cc1cccn2c(=O)nc(SC/C=C/c3ccccc3)nc12` stands 7.88% (inactive); under `Cc1ccc(Cl)cc1NC(=O)CN1CCc2ccccc2C1`, 91.4% (active).
Under `CN(C)c1ccc(C=Cc2ccc3c4ccccc4ccc3[n+]2-c2ccccc2)cc1` stands -1.83% (inactive).
Consider `COc1cc(C(=O)C=Cc2ccc(OC(F)F)cc2)ccc1O`, for which the inhibition was 17.6% (inactive).
Under `Cc1cc(Cl)ccc1OCc1ccc(C(N)=O)cc1` stands 68.2% (active).
For `Cc1sc2nc(CSC3=NCCS3)[nH]c(=O)c2c1C` the value was 49% (inactive).
Under `CN1CCN(S(=O)(=O)c2ccc(SCCOc3ccccc3Cl)nc2)CC1` stands 90% (active).
Turning to `OCc1ccc(-c2ccc(-c3ccc(CO)s3)o2)s1`, the inhibition was 48.6% (inactive).
Under `COC(=O)C1C(c2ccccc2)C2(c3ccccc3)C(C)(C)C12C(=O)OC` (stereo unspecified) stands 10.3% (inactive); under `O=C1c2ccccc2NC2(CCCC2)N1CC(F)(F)F`, 85.2% (active).
As for `C=Cc1ccc(CSc2nncn3c2cc2occc23)cc1`, the inhibition is 31.6% (inactive).
For `Cc1sc2nc[nH]c(=S)c2c1-c1ccccc1` the value was 87.7% (active); for `CCOc1ccc(Br)cc1S(=O)(=O)Oc1cccc2c1OC(C)(C)C2`, 23.4% (inactive).
Under `O=S(=O)(Nc1ccccc1Br)c1ccc(Br)s1` stands 83.3% (active); under `Cc1cc(C)c(-c2nc(NC(=O)C3=COCCO3)sc2C)cc1C`, 11.4% (inactive).
Under `CC(=NOCc1cccc(CON=C(C)c2ccccc2)c1)c1ccccc1` stands 86.9% (active).
In the case of `N#Cc1ccc(NC(=O)NCc2cccs2)cc1Cl`, the inhibition is 48.4% (inactive).
For `COC(=O)c1ccc(Nc2ccc(OCC3CCCO3)cc2)nn1` (stereo unspecified) the value was 93.6% (active).
For `Cc1c(NC(=S)NC(=O)c2ccc(Br)o2)c(=O)n(-c2ccccc2)n1C` the value was -13.3% (inactive); for `CC(OC(=O)c1ccc(OCc2ccccc2)cc1)c1nnc(-c2ccccc2)o1` (stereo unspecified), 26.8% (inactive).
For `CC(C)(C)C(=O)NC(=S)NCCc1ccccc1` the value was 58.1% (active).
Regarding `CCCc1c(C(=O)O)c(C2CC2)nn1-c1ccc(OC)cc1`, the inhibition was 17.7% (inactive).
For `CNC(=O)c1ccc(-c2cccc(-n3cccn3)c2)s1` the value was 91.2% (active); for `C=CCn1c(SC(C)c2nc3sc(C)c(C)c3c(=O)[nH]2)nnc1C1CCCCC1` (stereo unspecified), 0.9% (inactive); for `CCOc1ccc(C2CC(c3ccc(F)cc3)=NN2C(=O)CN(C)C2CCCCC2)cc1` (stereo unspecified), -49.7% (inactive).
Under `CC(C)c1nnc(NC(=O)c2cccc(I)c2)s1` stands 90.6% (active); under `CCn1c2ccccc2c2nc3ccccc3nc21`, -25.2% (inactive); under `CCN(CC)c1ccc(N2C(=O)CNC2=S)cc1`, 54.3% (active).
Under `N#Cc1ccc(CSc2nnc(-c3ccccc3)o2)cc1` stands -28.8% (inactive); under `CC(=O)NC(c1ccccc1)(c1ccccc1)C(F)(F)F`, 7.55% (inactive); under `Cc1cc(C)c(OCC(=O)NS(=O)(=O)c2c(C)noc2C)c(C)c1`, 44% (inactive).
Consider `CC(C)(C)C1CCc2sc(C(=O)O)cc2C1` (stereo unspecified), for which the inhibition was -46.9% (inactive).
As to `Cc1cc(C=Cc2ccc3cc(N(C)C)ccc3[n+]2C)c(C)n1-c1ccccc1`, the inhibition entry is “inactive”.
For `COc1cccc(CNc2nccn(-c3cccc(Cl)c3)c2=O)c1` the value was 13.4% (inactive); for `COC(=O)C(C)Sc1nc2sc3c(c2c(=O)n1Cc1ccccc1)CCC3` (stereo unspecified), 83.9% (active); for `Cc1ccc(F)cc1Oc1ccc2c(C3CC3)noc2n1`, 46.9% (inactive).
For `Cc1occc1-c1nnc(SCc2nnc(-c3ccco3)o2)o1` the value was 92.5% (active); for `O=C1c2cccc([N+](=O)[O-])c2C(=O)N1CNc1ccc(Cl)c(Cl)c1`, 45.5% (inactive).
In the case of `N#Cc1cccc(OCc2noc(-c3ccsc3)n2)c1`, the inhibition is 34.2% (inactive).

In general, inhibition refers to the relative decrease from the control value, in per cent.
